MazEF act: increases E. coli MazEF RNase cleavage of RNA; FAM/BHQ RNA-DNA oligo cleavage fluorescence, 5 h; activation, % at 20 µM; P0AE70; actives 0.32% (n = 350,000); in the data active = activation above about 50%
Target sequence (P0AE70 whole entry, looked up): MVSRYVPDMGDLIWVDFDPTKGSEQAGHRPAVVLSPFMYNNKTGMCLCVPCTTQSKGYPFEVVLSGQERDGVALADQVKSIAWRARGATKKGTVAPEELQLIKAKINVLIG
SARS 3CLpro inh: SARS-CoV 3CLpro protease inhibition. P0C6X7. recombinant SARS-CoV 3CLpro, quenched FRET peptide cleavage. inhibition, % at 6 µM. actives 0.14% (n = 290,000). AID 1706; in the data active = inhibition above about 12%
Sa RN4220 lethal: S. aureus RN4220 growth inhibition; OD600, 16 h; inhibition, % (test concentration not listed); actives 0.33% (n = 330,000); AID 1259311; in the data active = inhibition above about 85%
Mtb betalactam: beta-lactam sensitization of Mtb H37Rv; actives 0.27% (n = 330,000); inhibition, % at 25 µM; AID 434955; M. tuberculosis H37Rv growth with meropenem, percent inhibition; call rule not given here;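 also: growth measured after seven days incubation then overnight dye step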
CCHF vOTU inh-1: CCHFV vOTU protease inhibition; Pep-AMC fluorescence; inhibition, % at 11.5 µM; actives 0.55% (n = 370,000)
ugtP null kill: growth inhibition of S. aureus ugtP deletion strain | S. aureus RN4220 ugtP deletion, OD600 growth, 16 h | actives 0.54% (n = 330,000) | growth inhibition, % (no concentration beside the values) | AID 1259309; in the data active = growth inhibition above about 68%
CCHF vOTU inh-2: CCHFV vOTU protease inhibition, confirmation; shares compounds with CCHF vOTU inh-1; Recombinant CCHFV vOTU, Pep-AMC fluorescence; inhibition, % at 11.5 µM; actives 17% (n = 1,900); AID 686976
Hits are given with their value; 0 = inactive; - = no result given. This is a sample that favours compounds with a hit; in the whole collection about 1.3% have one here. Rule as the data show it, unless noted: active = inhibition above about 30%; inactive = the rest.

SMILES | MazEF act | SARS 3CLpro inh | Sa RN4220 lethal | Mtb betalactam | CCHF vOTU inh-1 | ugtP null kill | CCHF vOTU inh-2
CC(=O)N(C)c1ccc(N=Cc2cc3c(cc2[N+](=O)[O-])OCO3)cc1 | 0 | - | 0 | 0 | 34 | 0 | 31
CCc1ccc(C(=O)NC(=S)Nc2ccc3c(c2)OCCO3)cc1 | 0 | 0 | 0 | 0 | 0 | 0 | -
Cc1cccc(NC(=S)N/N=C/c2ccc([N+](=O)[O-])s2)c1 | 0 | 0 | - | 0 | 35 | - | 0
COc1cc(N)c2ncccc2c1Cl | 0 | - | 0 | - | 97 | 0 | 0
CC(=O)Oc1cc(C)c(Cl)c2c(OC(C)=O)cc(C(C)=O)c(O)c12 | - | - | - | - | 32 | - | 0
Cc1nnc(N/N=C/c2ccc(O)c([N+](=O)[O-])c2)[nH]c1=O | 0 | 0 | - | 0 | 32 | - | 0
COc1ccc(OCc2cc(C(=O)NC3CCOCC3)no2)c2ccccc12 | 0 | 0 | 0 | 0 | 61 | 0 | 0
CCSC1=N/C(=C\c2ccccc2)C(=O)N1c1ccc(OC)cc1 | 0 | 0 | 0 | 0 | 30 | 0 | 0
CCCCN(C=O)c1c(CC)nc2c(OCC(=O)C(C)(C)C)cccn12 | - | - | - | - | 32 | - | 0
COc1cc(NN=Cc2ccccc2O)ncn1 | - | - | 0 | - | - | 0 | -
COCCNC(=O)c1cccc(S(=O)(=O)N2CC3(C)CC2CC(C)(C)C3)c1 (configuration not stated) | 0 | - | 0 | 0 | 33 | 0 | 0
O=C1C(Nc2ccc(O)cc2)=CC(=NS(=O)(=O)c2cccs2)c2ccccc21 | - | - | 0 | - | - | 0 | -
CCCCCn1c(N)c(C(=O)NCc2cccs2)c2nc3ccccc3nc21 | 0 | 0 | 0 | 0 | 0 | 0 | -
C[C@@H]1CCCCO[C@H](CN(C)Cc2ccc(Cl)c(Cl)c2)[C@H](C)CN([C@@H](C)CO)C(=O)c2cc(NC(=O)Nc3ccc(F)cc3)ccc2O1 | 0 | - | - | - | 31 | - | 0
Cc1[nH]n(-c2ccccc2)c(=O)c1C(c1cccc([N+](=O)[O-])c1O)c1c(C)[nH]n(-c2ccccc2)c1=O | 0 | 0 | 0 | 0 | 33 | 0 | 0
O=C1Cc2ccccc2C(=O)N1 | - | - | - | - | 116 | - | 94
CC(C)C(=O)Nc1cccc(NC(=S)NC(=O)c2ccc3c(c2)OCO3)c1 | 0 | 0 | 0 | 0 | 0 | 0 | -
CC(=O)c1ccc(NC2=C(N3CCOCC3)C(=O)c3ccccc3C2=O)cc1 | 0 | 0 | 0 | 0 | 93 | 0 | 67
CC(C)c1ccc(NS(=O)(=O)c2ccc(-n3cccn3)cc2)cc1 | 0 | 0 | 0 | 0 | 0 | 0 | -
COc1cc(-c2coc3c(C(=O)NCc4ccccc4)cccc23)ccc1O | - | - | - | - | 41 | - | 0
CCCCn1c(NC(C)=O)c(C#N)c2nc3ccccc3nc21 | 0 | 0 | 0 | 0 | 0 | 0 | -
COC(=O)c1c(NC(=O)c2cccnc2)sc(C(=O)N(C)C)c1C | 0 | 0 | 0 | 0 | 0 | 0 | -
CSc1ccccc1NC(=O)CN(C)C(=O)COc1cccc2cccnc12 | 0 | - | 0 | 0 | 33 | 0 | 0
O=C(O)c1ccc(C[n+]2c(-c3ccccc3)csc2Nc2ccccc2)cc1 | 0 | 0 | 0 | 0 | 0 | 0 | -
CCC(=NNC(N)=O)c1ccc(OC(F)F)cc1 | - | - | 0 | - | - | 0 | -
SMILES | MazEF act | SARS 3CLpro inh | Sa RN4220 lethal | Mtb betalactam | CCHF vOTU inh-1 | ugtP null kill | CCHF vOTU inh-2
COc1ccc(/C=N/Nc2nncn2N)cc1Br | 0 | 0 | - | 0 | 91 | - | 0
COc1ccccc1C(=O)NCCC(=O)N(Cc1ccco1)Cc1cccs1 | 0 | 0 | 0 | 0 | 0 | 0 | -
O=C1Cc2ccccc2C(=O)N1CCc1ccccc1 | 0 | 0 | 0 | 0 | 100 | 0 | 102
CC(C)CC(COCc1ccc(F)cc1)N1CCN(C(=O)c2cccc(C(F)(F)F)c2)CCC1=O (configuration not stated) | 0 | 0 | 0 | 0 | 0 | 0 | -
O=S(=O)(NN=Cc1cccc(OC2CSC2)c1)c1ccccc1 | - | - | 0 | - | - | 0 | -
COC(=O)CC1c2cc(C(F)(F)F)ccc2S(=O)(=O)N1c1ccc(N(C)C)cc1 (configuration not stated) | - | - | 0 | - | - | 0 | -
COC(=O)c1nc(-c2ccc3c(n2)C(=O)C(N)=C(OC)C3=O)c(N)c(-c2ccc(OC)c(OC)c2O)c1C | 0 | 0 | 0 | 0 | 37 | 0 | 106
Cc1cc(NN=Cc2ccc(O)cc2O)nc(-c2ccccc2O)n1 | - | - | 0 | - | - | 0 | -
CC1CN(C(C)CO)C(=O)c2cc(NC(=O)Cc3cn(C)c4ccccc34)ccc2OC1CN(C)S(=O)(=O)c1ccc(F)cc1 (configuration not stated) | - | - | 0 | - | - | 0 | -
COc1c(Cl)cc(C(=O)O)cc1Cl | 0 | - | 0 | 0 | 0 | 0 | -
CC(=O)c1ccc(NC(=O)c2ccc(NC(=O)c3ccco3)cc2)cc1 | 0 | 0 | 0 | 0 | - | 0 | -
COc1ccc(OC)c(C=c2sc3nc(-c4cccs4)nn3c2=O)c1 | - | - | 0 | - | - | 0 | -
CCCCC[C@@H]1C=C(C(=O)O)[C@H](c2ccc(Cl)cc2)N1S(=O)(=O)c1ccc(C)cc1 | 0 | - | - | 0 | 32 | - | 0
O=C1Nc2ccccc2/C1=N\N=C\c1ccc(O)c(O)c1 | 0 | 0 | - | 0 | 33 | - | 0
COc1cc(/C=N/Nc2nncn2N)ccc1OCc1c(C)no[n+]1[O-] | 0 | 0 | - | 0 | 97 | - | 0
Cc1ccc(C)c(NC(=O)C(OC(=O)c2ccc(CO)cc2)c2ccccc2)c1 (configuration not stated) | 0 | - | 0 | - | 0 | 0 | -
CCc1ccc(C=NNC(=O)c2cc(C)on2)s1 | - | - | 0 | - | - | 0 | -

Assay outcomes (PubChem BioAssay)
